The list is not random: actives were taken first. Their share in the collection is about 6.4%.
RORgamma inh = ROR gamma (mouse) transcription inhibition; 310,000 tested, 5.4% active; AID 2551; P51450; Drosophila S2 Gal4-RORgamma UAS-luciferase reporter, 20 h; Potency, µM (highest dose often 53.6 µM), inactives show at the top dose activity change, negative = inhibition, usual class: inhibitors; also: nearly all actives have a fitted effect of over 60% in size
Target sequence (P51450 whole entry, looked up, the tested form may be a part): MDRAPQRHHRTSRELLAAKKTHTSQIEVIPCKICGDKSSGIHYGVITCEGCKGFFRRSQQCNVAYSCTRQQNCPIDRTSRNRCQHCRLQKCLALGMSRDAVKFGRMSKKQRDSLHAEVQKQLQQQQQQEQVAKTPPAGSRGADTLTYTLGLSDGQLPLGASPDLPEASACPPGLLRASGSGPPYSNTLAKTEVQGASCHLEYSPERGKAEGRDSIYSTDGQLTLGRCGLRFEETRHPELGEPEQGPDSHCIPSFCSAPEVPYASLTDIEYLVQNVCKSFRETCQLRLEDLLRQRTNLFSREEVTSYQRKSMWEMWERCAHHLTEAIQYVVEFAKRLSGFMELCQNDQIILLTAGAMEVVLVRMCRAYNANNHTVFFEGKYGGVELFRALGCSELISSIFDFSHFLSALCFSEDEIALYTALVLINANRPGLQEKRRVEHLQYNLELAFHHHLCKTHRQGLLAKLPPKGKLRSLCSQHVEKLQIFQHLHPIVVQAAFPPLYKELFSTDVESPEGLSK
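Stably transfected Drosophila Schneider cells are the test system, with ROR gamma fused to Gal4 and luciferase under UAS control; luminescence is read after 20 hr of 700 uM copper sulfate induction at ambient temperature.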
Luc counter = blocks Kinase-Glo luciferase, a counter-screen artifact; Kinase-Glo luciferase, ATP luminescence, 8 min; AID 1379; Q27757; 200,000 tested, 0.28% active; Potency, µM (highest dose often 38.3 µM), without a hit: top-dose activity change, negative = inhibition, usual class: inhibitors; also: nearly all actives have a fitted effect of over 60% in size
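Recombinant Kinase-Glo luciferase, 10 uM ATP (linear range), luciferin; imidazole pH 7.2 / KCl / MgCl2 / Tween / BSA buffer; 8 min RT; luminescence.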
VP16 counter = counter-screen for ROR gamma inhibitors: Gal4-VP16 reporter | Drosophila S2 Gal4-VP16 UAS-luciferase, luminescence, 20 h | Potency, µM (highest dose often 53.6 µM), inactives show at the highest dose activity, negative = inhibition, actives largely listed as inhibitors | 310,000 tested, 3.5% active | AID 2546;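 also: Gal4-VP16 expression switched on by copper sulfate through the metallothionein promoter; nearly all actives have a fitted effect of over 50% in size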
Numbers without * were called inactive; u = inconclusive; x = no result given; [ ] = another dose, or the depositor's remark. Calls follow the shape of the dose curve; as a rule, active = well fitted curve in the direction sought with a large enough effect; inconclusive = small, poorly fitted or top-dose-only effect, or another doubt; inactive = no such curve, though single readings can be large; an effect the other way counts as inactive or inconclusive. % is scaled to controls: 0 for no effect and ±100 for the full control effect; potency is read from the fitted curve at half-maximal effect.

SMILES | RORgamma inh | Luc counter | VP16 counter
CCn1ncc(Br)c1C(=O)Nc1nccs1 | 13µM* | 2% | u
CCc1ccc(OCc2n[nH]c(=S)n2C(C)CCCC(C)C)cc1 (centres undefined) | 6.3µM* | 3% | -22%
CC(C)(C)/C(COc1ccccc1[N+](=O)[O-])=N/O | u | 4% | -29%
CCC/C(C)=N/NC(=O)c1ccccc1O | u | -2% | u
Cc1ccc(-n2nc3c(=O)n(CCCC(=O)NCc4ccccc4Cl)nc(C)c3c2C)cc1 | 33% | x | 3%
CSCCC(NC(=O)c1ccccc1Br)C(=O)N1CCCC(C(F)(F)F)C1 (centres undefined) | -28% | x | 0%
COCCn1c(SCC(=O)N2CCC(C)CC2)nc2ccccc2c1=O | -4% | 3% | 1%
Cc1ccc(NC(=O)CN(C)S(=O)(=O)c2ccc(Br)s2)cc1F | u | 9% | -7%
CCC(=O)N1CCN(c2ccc(NC(=O)c3ccc([N+](=O)[O-])o3)cc2Cl)CC1 | 10µM* | -1% | -11%
O=c1c(-c2cc(F)cc(F)c2)nc2cncnc2n1Cc1ccc(F)cc1 | -2% | -4% | 2%
O=C(O)c1cc(-c2ccccc2Cl)n[nH]1 | 5% | -1% | 0%
COC(=O)[C@H](C)[C@H](CC(C)C)NC(=O)[C@H](C)[C@H](CC(C)C)NC(=O)c1ccccn1 | 14% | x | 3%
Cc1ccc(-c2nnn(CC(=O)N(c3ccccc3)C(C(=O)NCC3CCCO3)c3cccs3)n2)o1 (centres undefined) | 2% | -3% | 1%
Cc1ccc(NC(=S)Nc2ccc(Br)cc2)cc1 | 7.9µM* | -4% | u
CCc1csc(CNC(=O)C2CCC(=O)N(Cc3cccc(F)c3)C2)n1 (centres undefined) | -3% | x | -4%
COc1cccc2c1OC[C@@H](CO)[C@H]2N(C)C(=O)Nc1ccccc1 | 2% | -8% | -4%
CC(C)CCc1noc(CN(CC2CCC2)CC2CCCO2)n1 (centres undefined) | -5% | x | 6%
COc1ccc(C(=O)N/N=C/c2ccc3cccc(O)c3n2)cc1 | 1.4µM* | x | 4µM*
C/C(=N\NC(N)=S)c1ccc(Cl)s1 | 1.4µM* | 1% | 5µM*
O=C(NCc1nc2ccccc2[nH]1)C1CCCCC1 | 9% | 5% | -8%
COc1ccc(/C=C/c2nc3ccccc3n2Cc2ccc(OC)c(OC)c2)cc1 | 13µM* | u | u
S=C(NCCc1ccccn1)Nc1ccc(Cl)cc1 | 6.3µM* | 1% | u
COc1cccc(Cn2c(=O)c(-c3cccc(Cl)c3)nc3cncnc32)c1 | -11% | -1% | -10%
CC(C)Cn1c([N+](=O)[O-])nc2c1c(=O)[nH]c(=O)n2C | 8.9µM* | x | u
Cc1cccc(C)c1NC(=S)N(CCN(C)C)Cc1cccs1 | 10µM* | -1% | -3%
SMILES | RORgamma inh | Luc counter | VP16 counter
CCOCC(=O)Nc1cc(C(=O)Nc2ccccc2)ccc1Cl | 9% | -9% | -6%
O=[N+]([O-])c1cccc(-c2n[nH]c(=S)n2-c2ccccc2)c1 | 7.1µM* | x | -8%
S=C(NCCc1ccccc1)NCc1cccs1 | 11µM* | -3% | -84%
Cc1nn(-c2ccc(Cl)cc2)c(=O)c2ccccc12 | 7% | 0% | 13%[10 µM]
COCc1c(C(=O)OC/C(O)=C(\C#N)c2nc3ccccc3[nH]2)oc2ccccc12 | u | 3% | -4%
COC(=O)c1ccc(C(=O)N2CCCC(Nc3ccc(F)c(F)c3)C2)cc1 (centres undefined) | -22% | x | -8%
CC(C)(C)C1CCC(=O)N(CCC#N)CC1 (centres undefined) | 1% | x | 1%
C[Si](C)(C)Cl | -17% | x | -6%
O=C1/C(=C/N(C(=O)c2ccco2)c2ccc(Br)cc2)Sc2ccccc21 | 35µM* | -20% | 13µM*
c1ccc(-c2csc(Nc3cccnc3)n2)nc1 | u | 0% | 13%
O=C(COC(=O)c1ccco1)Nc1nc2ccccc2s1 | 18% | 7% | 7%
COc1ccc(NC(=O)c2ccc(NC(=O)CN(C)CC(=O)Nc3c(C)cccc3C)cc2)cc1 | 7% | x | -5%
CCOC(=O)c1ccc(NC(=S)Nc2cccc(N)n2)cc1 | 5% | x | -2%
OCCCNC(=S)Nc1ccc(Oc2ccccc2)cc1 | -14% | -1% | u

Screens from PubChem.
